What all share (test): NCI-60 one-dose screen, 48 h (100 = growth as untreated, 0 = no growth, -100 = all killed)
Common to all, as to settings: 10 µM unless noted

The subject of experiment [1] is SK-MEL-2 melanoma.
Experiment [2] concerns EKVX NSCLC.
For experiment [3], the system named is SN12C renal.
Experiment [4] concerns UO-31 renal.
In experiment [5] the test system is TK-10 renal.
Experiment [6] concerns ACHN renal.
For experiment [7], the system named is CAKI-1 renal.
Experiment [8] relates to A498 renal.
In experiment [9] the test system is CCRF-CEM leukemia.
Experiment [10] has as its system MOLT-4 leukemia.

Compounds without any hit were thinned out: in the full panel of roughly 83,000, 20% have a hit.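 Interpretation: 100, growth as untreated; towards 0, rising growth inhibition; 0, no net growth; 0 to -100, cell death. Compounds scoring below 10 were considered active.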 Values without a mark were called inactive. The source made the active and inactive calls.

Turning to `CC1(C)CC(=O)c2cc3c(N)c(C(=O)Nc4ccc(Cl)cc4)sc3nc2C1`, the growth in [1] was 101%; in experiment [2], 93.2%; in experiment [3], 110%; in experiment [4], 109%; in experiment [5] it was 95.2%; in experiment [6], 117%. Further, the growth in experiment [7] is 134%; in experiment [8] it was 75.6%; in [9], 97.2%; in experiment [10], 104%.
Consider `CCOC(=O)c1ccc2c(c1)nc(-c1ccc(Cl)cc1)n2-c1cc(C(C)(C)C)[nH]n1`, for which the growth in [1] was 38.7%; in [2], 47.6%; in experiment [3], 60.5%; in experiment [4], 36.3%; in experiment [5] it was 84.9%; in [6], 35.8%. Moreover, the growth in experiment [7] is 25.5%; in [8], 45.3%; in [9], 22.3%; in experiment [10] it was 9.68% (active).
Regarding `CCN(CC)CCNC(=O)C(F)(F)C(F)(F)C(F)(F)F`, the growth was 106% in experiment [1]; 102% in experiment [2]; 108% in [3]; 89.9% in experiment [4]; 108% in [5]; 101% in experiment [6]. The growth is 94.6% in [7], 102% in experiment [8], 100% in [9] and 109% in experiment [10].
As to `COc1ccc(/C=C/c2nc(NCCCN(C)C)c3ccccc3n2)cc1`, the growth in experiment [1] is -50.9% (active); in experiment [2], 64.3%; in experiment [3], 86.7%; in experiment [4] it was 81.9%; in [5], 89.3%; in [6], 122%. The growth was 87.7% in experiment [7], 93.6% in experiment [8], -44.9% (active) in experiment [9] and -46% (active) in experiment [10].
Take `COc1ccc(C(=O)C(CN(C)C)c2ccc(OC)cc2)cc1` (stereo not given): the growth in experiment [1] is 75.1%; in experiment [2] it was 90.7%; in [3] it was 62.5%; in experiment [4], 67.9%; in [5], 52%; in experiment [6] it was 54.1%. The growth in experiment [7] was 73.9%; in [8] it was 64.4%; in experiment [9], 3.8% (active); in experiment [10] it was 52.9%.
For the compound `O=[N+]([O-])c1ccc(SSc2ccc([N+](=O)[O-])cc2Cl)c(Cl)c1`, the growth in [1] was 104%; in [2] it was 87.9%; in [3], 93.4%; in [4] it was 64.7%; in [5], 105%; in experiment [6] it was 97.7%. The growth in experiment [7] is 87.7%; in experiment [8], 22.7%; in experiment [9], 98.9%; in [10], 78.1%.
For `Oc1ccccc1-c1nnc(COc2ccc(Cl)cc2Cl)o1`, the growth in experiment [1] was 37.9%; in experiment [2], 31.1%; in experiment [3], 52.6%; in [4], 30.2%; in experiment [5] it was 63.7%; in [6] it was 43.5%. Also, the growth in experiment [7] is 41.5%; in [8], 89.9%; in experiment [9] it was 15.5%; in experiment [10], 19.5%.
As for `CC(NC(=O)c1ccccc1)C(=O)Nc1ccccc1` (stereo not given), the growth in experiment [1] is 104%; in [2], 105%; in experiment [3] it was 109%; in experiment [4] it was 94.9%; in experiment [5], 103%; in experiment [6], 103%. Also, the growth was 107% in experiment [7], 103% in [8], 90.4% in experiment [9] and 101% in experiment [10].
Turning to `COc1ccc(Nc2nc(N)nc3c(=O)[nH]ccc23)cc1`, the growth in experiment [1] is 111%; in experiment [2], 105%; in [3], 113%; in experiment [4] it was 64.6%; in [5] it was 173%; in experiment [6], 115%. Moreover, the growth in [7] was 93.3%; in experiment [8], 120%; in experiment [9], 83.9%; in experiment [10], 97.8%.
For the compound `O=C1/C(=C/N2N=C(c3ccc(Cl)cc3)CC2c2ccccc2O)SC(=S)N1c1cccc(C(F)(F)F)c1` (stereo not given), the growth in experiment [1] is 90.7%; in experiment [2], 52.5%; in experiment [3], 52.6%; in [4] it was 24.9%; in experiment [5], 78.3%; in [6], 55.3%. Further, the growth in experiment [7] is 55.5%; in [8] it was 65.8%; in experiment [9], 30%; in experiment [10], 8.36% (active).
`COc1cc(OC)c(Cl)cc1N`: the growth in experiment [1] is 116%; in [2] it was 118%; in [3] it was 93.1%; in [4], 91.3%; in experiment [5], 105%; in experiment [6], 101%. Moreover, the growth in [7] is 91.6%; in [8], 90.9%; in experiment [9], 97.3%; in [10], 108%.
For the compound `COc1cccc(-c2cc(-c3cccs3)c(C#N)c(=O)[nH]2)c1`, the growth is 107% in experiment [1]; 106% in [2]; 103% in experiment [3]; 89.4% in experiment [4]; 122% in experiment [5]; 102% in [6]. Besides, the growth is 96.8% in experiment [7], 100% in experiment [8], 100% in [9] and 107% in [10].
On to `CC(=O)O[C@@H]1CC2C(C)(C)CCCC2(C)C2=C1C(=O)C(C(C)C)=CC2=O` (stereo not given in full), for which the growth is -47.9% (active) in [1]; 10.8% in experiment [2]; 7.47% (active) in [3]; -94.1% (active) in experiment [4]; 18.6% in experiment [5]; -70.2% (active) in experiment [6]. In addition, the growth in experiment [7] was -3.95% (active); in experiment [8], -63.3% (active); in [9], 14%; in experiment [10], 9.69% (active).
In the case of `CCOC(=O)Nc1ccc2nc(Sc3ccc(Cl)cc3)sc2c1`, the growth in experiment [1] was 46.8%; in experiment [2], 57.6%; in experiment [3], 40.4%; in experiment [4] it was 43.9%; in experiment [5], 53.1%; in experiment [6], 61.5%. In addition, the growth was 19.2% in [7], 58% in [8], 20.2% in experiment [9] and 37.8% in [10].

For the origin of these results see PubChem BioAssay (NCI).
